This is a sample that favours compounds with a hit; in the whole collection about 2.2% have one here.
LGR2 antag = blocks bursicon-induced cAMP signaling via Drosophila LGR2; HEK293 LGR2, CRE-luciferase, bursicon-stimulated, 4 h; inhibition, % at 9.99 µM; 380,000 compounds, 0.35% hits;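 active means drop in luminescence signal, shown as inhibition above about 50% in the replicate tests, limit read from the data, passing the limit was not always enough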;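 further: agonist challenge used bursicon conditioned medium at about half maximal strength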
TWEAK-Fn14 inh = blocks TWEAK-Fn14 interaction in a reporter cell assay; TWEAK-stimulated Fn14 reporter cells, luciferase luminescence, 8 h; inhibition, % at 10 µM; 360,000 compounds, 2% hits; AID 1159606; in the data active means inhibition above about 50%
HSP90 refold inh = inhibitors of HSP90 luciferase refolding in rabbit reticulocyte lysate; 290,000 compounds, 0.91% hits; AID 1789; luciferase refolding luminescence, 3 h; inhibition, % at 5.6 µM;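 active means inhibition above the screen-wide mean plus 3 SD, computed separately per campaign, cut at about 16% in these data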;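 further: 0% = DMSO wells and 100% = 60 µM geldanamycin wells; inhibitors lower the luminescence because luciferase stays unfolded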
TROY NFkB inh = blocks TROY-dependent signaling in reporter cells. 360,000 compounds, 0.98% hits. inhibition, % at 10 µM. AID 1347056. Q293 LMP1-TROYcd NF-kB luciferase reporter, 4 h;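 active means compounds whose plate-normalised and pattern-corrected inhibition of the luciferase reporter signal at the single screening dose is 50% or more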
Active calls of the source: *; . = no result given.

SMILES | LGR2 antag | TWEAK-Fn14 inh | HSP90 refold inh | TROY NFkB inh
Cc1cc2c(=O)oc(-c3ccccc3Br)nc2s1 | 4 | 10 | 11 | 2
COc1ccc(-c2cc(-c3ccccc3)c(C#N)c(S(C)(=O)=O)n2)cc1 | . | -141 | 8 | -59
COC(=O)c1ccccc1NC(=S)NC(=O)c1ccccc1 | . | 84* | -5 | .
O=C(O)c1cccc2cccc(-c3c4ccc(=O)c(O)c-4oc4c(O)c(O)ccc34)c12 | 4 | 82* | . | -3
CC(C)Nc1nc(NCc2ccccc2)c2sccc2n1 | . | 3 | . | 57*
Cc1noc(C)c1NC(=O)N(C)C[C@@H]1OCCCC[C@H](C)Oc2ccc(NC(=O)Cc3ccccc3)cc2C(=O)N([C@H](C)CO)C[C@H]1C | 29 | . | . | .
COC1(OC)C(/C=C/c2ccc(Cl)cc2)C(C#N)(C#N)C1(OC)OC (stereo not given) | . | 77* | 6 | 13
C[C@H](CO)N1C[C@H](C)[C@@H](CN(C)S(=O)(=O)c2cn(C)cn2)OCCCC[C@H](C)Oc2ccc(NS(=O)(=O)c3ccc(F)cc3)cc2C1=O | -17 | . | . | .
O=[N+]([O-])c1cccnc1N1CCC(c2cc(-c3ccc(Cl)cc3Cl)n[nH]2)CC1 | . | -6 | 9 | 15
C[C@@H]1CN([C@@H](C)CO)C(=O)c2c(c3ccccc3n2C)-c2ccccc2CO[C@@H]1CN(C)CC1CCCCC1 | 1 | . | . | .
O=C1CC(N(CCc2ccccc2)C(=S)Nc2ccccc2)C(=O)N1c1ccc(Br)cc1 (stereo not given) | 30 | 79* | -3 | 47
O=C(CSc1nnc2ccccn12)NC(=O)Cc1ccccc1 | 11 | 52* | 6 | 0
CO[C@H]1CN(C)C(=O)c2ccc(NC(=O)c3cc(C)on3)cc2OC[C@H](C)N(C(C)=O)C[C@H]1C | 0 | . | . | .
Cc1ccccc1-c1cnc2c(c1)C(=O)N([C@@H](C)CO)C[C@@H](C)[C@@H](CN(C)C(=O)CN(C)C)O2 | 4 | . | . | .
COc1ccccc1NC(=O)c1c(Nc2ccccc2C)sc(C(=O)Nc2cccc(Cl)c2)c1N | 12 | 86* | -5 | 22
Cc1cc(C(F)(F)F)nn1CC(=O)Nc1cccnc1 | . | 66* | -2 | .
CCCCOc1ccc(C(=O)Nc2ccc(N3CCN(C(=O)C(C)C)CC3)cc2)cc1 | . | 59* | -1 | 23
CCCCN(C=O)c1c(CC)nc2c(OCCOc3ccc(F)cc3)cccn12 | 21 | 63* | . | 0
CCOc1ccc(NS(=O)(=O)c2ccc(SC)cc2)cc1 | . | 81* | 3 | .
Cc1cc(Cl)ccc1OCC(=O)N1CCCN(C(=O)COc2ccc(Cl)cc2C)CC1 | 6 | 30 | -3 | 47
Cc1snc(S(=O)(=O)/C(C#N)=N/Nc2ccc(C(F)(F)F)cc2)c1C#N | . | -16 | -3 | 52*
C[C@@H]1CN([C@@H](C)CO)C(=O)c2cc(NC(=O)C3CC3)ccc2O[C@@H]1CN(C)CC1CC1 | 20 | . | . | .
O=C(C1CCC1)N1CC(=O)N2[C@H](CO)[C@@H](c3ccc(C#Cc4cccc(F)c4)cc3)[C@H]2C1 | -5 | . | . | .
CCOC(=O)/C(=C\c1cccnc1)C(=O)c1cc(C(C)=O)c(Nc2ccccc2)s1 | . | 106* | 2 | 86*
Cc1ccccc1-c1ccc([C@@H]2[C@H]3CN(S(=O)(=O)c4cn(C)cn4)CCCCN3[C@H]2CO)cc1 | -3 | . | . | .
SMILES | LGR2 antag | TWEAK-Fn14 inh | HSP90 refold inh | TROY NFkB inh
COc1cc(-c2cnc3c(NC=O)cc(-c4cccc(C(F)(F)F)c4)cn23)cc(OC)c1OC | 13 | 75* | . | 39
O=C(CC(F)(F)F)N1C[C@@H]2[C@H](c3ccccc31)[C@@H](CO)N2C(=O)CN1CCOCC1 | -5 | . | . | .
O=[N+]([O-])c1ccc(NC(=S)NCCc2ccc(Cl)cc2)cc1 | . | 60* | 1 | 57*
CCN1C(=O)/C(=C\c2nc3ccccc3c(=O)n2-c2ccccc2)c2ccccc21 | 30 | 57* | 3 | 26
COc1ccc(OC)c(CNc2ccc3c(c2)CCC3)c1 | -36 | 61* | 1 | 51*
COc1nn(-c2ccccc2)c(=O)c(Cl)c1Cl | -14 | 99* | -5 | 74*
CCn1c(SCC(=O)NCC2CCCO2)nnc1-c1c[nH]c2ccccc12 (stereo not given) | . | 63* | -3 | .
COc1ccc(CN(C)C[C@@H]2Oc3ccc(N(C)C)cc3CC(=O)N([C@@H](C)CO)C[C@H]2C)cc1 | 6 | . | . | .
Cc1cc(C(=O)COC(=O)C2CCN(C(=O)c3ccc(Cl)cc3)CC2)c(C)n1CC1CCCO1 (stereo not given) | 2 | 68* | 5 | 19
CCOC(=O)c1c(C)[nH]c(C(=O)OCCOc2ccc(Cl)cc2)c1C | -11 | -12 | 0 | -3
O=[N+]([O-])c1ccccc1CN1CCN(Cc2ccc3ccccc3c2)CC1 | -9 | 65* | 2 | -8
CCc1noc(C)c1C(=O)NC1CCCc2c1cnn2-c1cc(C)cc(C)c1 (stereo not given) | -13 | -23 | 4 | -23
COc1ccc(S(=O)(=O)Nc2ccc3c(c2)C(=O)N([C@H](C)CO)C[C@@H](C)[C@H](CN(C)C(=O)Nc2ccc(F)cc2)O3)cc1 | 16 | . | . | .
C[C@@H]1CCCCO[C@@H](CN(C)Cc2ccncc2)[C@@H](C)CN([C@H](C)CO)C(=O)c2cc(N(C)C)ccc2O1 | -19 | . | . | .
Fc1cccc(Cl)c1/C=N/Nc1c(Cl)cncc1Cl | -2 | 53* | -6 | 19
O=C(Oc1ccc(C(=S)N2CCC(O)CC2)cc1)c1ccc(Cl)cc1 | 6 | -29 | 2 | 57*
C[C@@H]1CN([C@H](C)CO)C(=O)Cc2cc(NC(=O)NC3CCCCC3)ccc2O[C@@H]1CN(C)CC1CCCCC1 | -14 | . | . | .
CC(=O)N(C)C[C@H]1Oc2ncc(C#Cc3ccccc3F)cc2C(=O)N([C@H](C)CO)C[C@@H]1C | 4 | . | . | .
COCCNc1nc(NCc2ccccc2OC)c2sccc2n1 | -1 | 5 | . | 20
COc1ccc(N(Cc2ccccc2)C(=O)CSc2nnc(Cn3nnc4ccccc43)o2)cc1 | . | -4 | 2 | 20
O=C(CSc1ccc(Cl)cc1)Nc1cccc(-c2nc3ncccc3o2)c1 | . | 71* | 2 | 67*
O=C(C[C@H]1CC[C@@H]2[C@H](COC[C@H](O)CN2C(=O)c2ccccc2)O1)NC1Cc2ccccc2C1 | -10 | . | . | .
O=C(Nc1ccccc1)OCCN1CCN(Cc2ccccc2)CCC1=O | 2 | -7 | 2 | 16
CCCn1nc(C(=O)Nc2ccc3nc(N4CCOCC4)sc3c2)ccc1=O | 9 | 25 | . | 53*
Cc1ccc(S(=O)(=O)c2ncccc2N)cc1 | 0 | 6 | -2 | -14
SMILES | LGR2 antag | TWEAK-Fn14 inh | HSP90 refold inh | TROY NFkB inh
CCc1nnc(NC(=O)c2ccc(OCc3c(C)noc3C)c(OC)c2)s1 | 2 | 3 | 1 | 0
C[C@@H]1CCCCO[C@H](CN(C)Cc2ccc3c(c2)OCO3)[C@@H](C)CN([C@@H](C)CO)C(=O)c2cc(NC(=O)C3CCCCC3)ccc2O1 | 20 | . | . | .
Cc1cc(=O)[nH]c(NCc2ccccc2)n1 | 0 | -24 | 16* | 2
CCN(CC)c1ccc(NC(=O)CSc2nc3ccccc3c(=O)n2-c2cc(S(=O)(=O)N(C)C)ccc2C)cc1 | -2 | -37 | 16* | -2
CCOC(=O)NNC(=O)CCn1c2c(c3ccccc31)CCCC2 | 6 | 59* | -1 | 47
COc1ccc(-c2ccc([C@H]3[C@H]4CN(C(=O)c5ccccn5)CC(=O)N4[C@H]3CO)cc2)cc1 | 2 | . | . | .
